Reference: PubChem BioAssay
Active and inactive are the calls of the source.

Key:
[1] = target: Albumin (Bos taurus) (UniProt P02769); experiment: compounds binding labelled BSA control protein – biochemical, small-molecule microarray, Alexa647 label, 635/667 nm fluorescence, artefact control for SMM control protein annotation, profiling panel (AID 1118); conditions: BSA-A647 binding, fluorescence 635 nm, higher = more signal;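 also: score merges 667 nm emission intensity and signal-to-noise per printed compound spot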
[2] = probe aXIP binding to arrayed compounds – biochemical, NeuroSMM set, 635/667 nm fluorescence, primary screen (AID 1119); conditions: small-molecule microarray, higher = more signal, called active from +8 up or from −8 down;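 also: probe is the protein aXip251-270 applied at 1 µg/mL to compound-printed slides; binding of probe to printed compounds measured as 667 nm fluorescence plus signal to noise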
[3] = probe aNOTCH3 binding on compound microarray – biochemical, small-molecule microarray, 635/667 nm fluorescence, primary screen (AID 1120); conditions: higher = more signal;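 also: probe is a biotin-tagged antibody raised against NOTCH3 rather than NOTCH3 protein; score merges spot fluorescence near 667 nm with spot signal to noise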
[4] = probe aNOTCH2 binding on compound microarray – biochemical, small-molecule microarray, 635/667 nm fluorescence, primary screen (AID 1121); conditions: higher = more signal;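 also: score merges feature fluorescence read at 667 nm with its signal to noise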
[5] = target: Carbonic anhydrase 2 (Homo sapiens) (UniProt P00918); experiment: compounds binding carbonic anhydrase 2 – biochemical, small-molecule microarray, Alexa647-labelled CAII, profiling panel (AID 1122); conditions: CAII-A647 binding fluorescence, higher = more signal
[6] = COS7 lysate on small-molecule microarray, probe aHis, 635 nm (AID 1123); conditions: COS7 cell lysate, fluorescence, higher = more signal;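 also: z-score combines 667nm fluorescence intensity with signal-to-noise per printed compound spot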
[7] = probe aLAP1 signal on lysate-treated microarray – cell lysate, small-molecule microarray, COS7 lysate, primary screen (AID 1124); conditions: probe aLAP1, fluorescence, higher = more signal;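 also: lysate comes from COS7 cells expressing LAP1 and is applied at 0.3 µg/mL; score merges spot fluorescence near 667 nm with signal-to-noise over triplicate slides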
[8] = test system: Sam68 (KHDRBS1); experiment: compounds binding KHDRBS1 protein – biochemical, small-molecule microarray, 635 nm fluorescence, primary screen (AID 1125); conditions: higher = more signal;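 also: score merges 667 nm channel intensity with signal to noise over triplicate slides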
[9] = test system: Chordin-like protein 2 (CHRDL2); experiment: compounds binding chordin-like 2 – biochemical, small-molecule microarray, 635 nm fluorescence, primary screen (AID 1126); conditions: fluorescence 635 nm, higher = more signal;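 also: printed compound slides probed with Chrdl2 protein at 4 µg/mL for 1 h at 4 C; score merges 667 nm emission intensity with signal to noise over three replicate slides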
[10] = target: Concanavalin-A (Canavalia ensiformis) (UniProt P02866); experiment: compounds binding concanavalin A lectin – biochemical, small-molecule microarray, Alexa647 label, 635 nm, artefact control for SMM control protein annotation, primary screen (AID 1127); conditions: ConA-A647 binding fluorescence, higher = more signal;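 also: z combines 667 nm emission intensity with signal-to-noise across three replicate slides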
[11] = compounds binding Alexa647 anti-His antibody – biochemical, small-molecule microarray, 635 nm fluorescence, artefact control for SMM control protein annotation, primary screen (AID 1128); conditions: higher = more signal;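 also: score merges feature fluorescence with signal-to-noise for each printed compound spot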
[12] = test system: Human papillomavirus type 1a E7 protein (residues 1-88); experiment: HPV1a E7 small-molecule binders, primary screen, biochemical, small-molecule microarray, residues 1-88, 635 nm (AID 1129); conditions: small-molecule microarray binding, fluorescence 635 nm; higher = more signal
[13] = target: Focal adhesion kinase 1 (Homo sapiens) (UniProt Q05397); experiment: PTK2 protein binding on printed compound slides – biochemical, small-molecule microarray, 635/667 nm fluorescence, BSA, DTT, primary screen (AID 1130); conditions: 635 nm fluorescence, higher = more signal;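 also: composite of spot emission at 667 nm and signal to noise over triplicate slides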
[14] = test system: Fibrinogen (Alexa647-labelled); experiment: Alexa647-fibrinogen binding to printed small molecules – biochemical, small-molecule microarray, 635/667 nm fluorescence, artefact control for SMM control-protein annotation, profiling panel (AID 1131); conditions: fibrinogen-A647 binding fluorescence, higher = more signal;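 also: z-score merges 667 nm fluorescence with per-spot signal-to-noise over triplicate slides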
[15] = target: Follistatin (Homo sapiens) (UniProt P19883); experiment: FST protein binding to printed compounds – biochemical, small-molecule microarray, 635/667 nm fluorescence, primary screen (AID 1132); conditions: 635 nm fluorescence, higher = more signal
[16] = target: Fibroblast growth factor 2 (Homo sapiens) (UniProt P09038); experiment: basic fibroblast growth factor binding to printed compounds – biochemical, small-molecule microarray, 635/667 nm fluorescence, primary screen (AID 1133); conditions: FGF2, fluorescence 635/667, higher = more signal
[17] = JC-1 mitochondrial potential readout, lung cancer cells – cell-based, A549, JC-1 fluorescence, basal, 24 h, 100 nL, profiling panel (AID 1138); conditions: higher = more signal;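 also: A549 lung adenocarcinoma cells under basal conditions with no added stimulus; test concentration not given here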
[18] = test system: Lefty1; experiment: Lefty1 protein binding to printed compounds – biochemical, small-molecule microarray, 635/667 nm fluorescence, primary screen (AID 1139); conditions: fluorescence 635/667, higher = more signal
[19] = test system: wheat germ agglutinin (Triticum aestivum), Alexa647-labelled; experiment: Alexa647-WGA lectin binding to printed small molecules – biochemical, small-molecule microarray, 635/667 nm fluorescence, artefact control for SMM control-protein annotation, profiling panel (AID 1140); conditions: WGA-A647 binding, 635 nm fluorescence, higher = more signal;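 also: score merges 667 nm feature emission with signal to noise over triplicate slides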
[20] = target: Luciferin 4-monooxygenase (Photinus pyralis) (UniProt P08659); experiment: inhibition of purified Photinus pyralis luciferase – biochemical, luminescence, purified enzyme, 2006 set, primary screen (AID 1141); conditions: purified firefly luciferase, SteadyGlo luminescence, 30 min; higher = more signal, called active from +8 up or from −8 down;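 also: cell-free assay with purified firefly luciferase at 100 ng per well in PBS; test concentration not given here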
Sequence of Luciferin 4-monooxygenase (Photinus pyralis) (P08659 whole entry, looked up): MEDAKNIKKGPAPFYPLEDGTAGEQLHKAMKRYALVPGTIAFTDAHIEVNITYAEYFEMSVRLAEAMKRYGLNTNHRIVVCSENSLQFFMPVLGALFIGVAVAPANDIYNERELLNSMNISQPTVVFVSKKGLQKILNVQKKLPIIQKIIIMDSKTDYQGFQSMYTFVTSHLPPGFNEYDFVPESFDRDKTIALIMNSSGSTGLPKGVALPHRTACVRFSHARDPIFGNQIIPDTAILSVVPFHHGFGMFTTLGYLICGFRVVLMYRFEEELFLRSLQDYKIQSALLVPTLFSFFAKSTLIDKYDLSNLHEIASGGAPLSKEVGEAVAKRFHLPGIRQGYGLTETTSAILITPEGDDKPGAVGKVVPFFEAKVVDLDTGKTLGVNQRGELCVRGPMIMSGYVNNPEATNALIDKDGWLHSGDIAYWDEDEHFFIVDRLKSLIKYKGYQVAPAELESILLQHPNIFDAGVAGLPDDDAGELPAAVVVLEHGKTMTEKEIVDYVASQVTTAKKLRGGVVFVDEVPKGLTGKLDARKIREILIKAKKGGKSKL

Sequence of Concanavalin-A (Canavalia ensiformis) (P02866 whole entry, looked up): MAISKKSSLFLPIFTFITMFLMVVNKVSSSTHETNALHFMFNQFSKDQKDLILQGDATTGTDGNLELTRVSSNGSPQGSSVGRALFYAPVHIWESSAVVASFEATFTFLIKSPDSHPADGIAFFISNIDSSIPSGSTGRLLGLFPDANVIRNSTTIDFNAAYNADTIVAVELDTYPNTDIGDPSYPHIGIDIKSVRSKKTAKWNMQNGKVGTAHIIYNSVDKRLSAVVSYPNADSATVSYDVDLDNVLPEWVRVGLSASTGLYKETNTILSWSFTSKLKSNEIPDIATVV
Sequence of Fibroblast growth factor 2 (Homo sapiens) (P09038 whole entry, looked up): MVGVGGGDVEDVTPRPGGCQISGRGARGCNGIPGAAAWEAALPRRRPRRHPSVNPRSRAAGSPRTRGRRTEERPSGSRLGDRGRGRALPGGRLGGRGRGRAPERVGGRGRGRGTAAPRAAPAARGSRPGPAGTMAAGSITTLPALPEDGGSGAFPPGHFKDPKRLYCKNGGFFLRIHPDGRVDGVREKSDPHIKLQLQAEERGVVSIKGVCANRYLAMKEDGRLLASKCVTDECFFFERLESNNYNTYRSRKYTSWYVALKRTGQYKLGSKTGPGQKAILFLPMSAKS
Sequence of Focal adhesion kinase 1 (Homo sapiens) (Q05397 whole entry, looked up): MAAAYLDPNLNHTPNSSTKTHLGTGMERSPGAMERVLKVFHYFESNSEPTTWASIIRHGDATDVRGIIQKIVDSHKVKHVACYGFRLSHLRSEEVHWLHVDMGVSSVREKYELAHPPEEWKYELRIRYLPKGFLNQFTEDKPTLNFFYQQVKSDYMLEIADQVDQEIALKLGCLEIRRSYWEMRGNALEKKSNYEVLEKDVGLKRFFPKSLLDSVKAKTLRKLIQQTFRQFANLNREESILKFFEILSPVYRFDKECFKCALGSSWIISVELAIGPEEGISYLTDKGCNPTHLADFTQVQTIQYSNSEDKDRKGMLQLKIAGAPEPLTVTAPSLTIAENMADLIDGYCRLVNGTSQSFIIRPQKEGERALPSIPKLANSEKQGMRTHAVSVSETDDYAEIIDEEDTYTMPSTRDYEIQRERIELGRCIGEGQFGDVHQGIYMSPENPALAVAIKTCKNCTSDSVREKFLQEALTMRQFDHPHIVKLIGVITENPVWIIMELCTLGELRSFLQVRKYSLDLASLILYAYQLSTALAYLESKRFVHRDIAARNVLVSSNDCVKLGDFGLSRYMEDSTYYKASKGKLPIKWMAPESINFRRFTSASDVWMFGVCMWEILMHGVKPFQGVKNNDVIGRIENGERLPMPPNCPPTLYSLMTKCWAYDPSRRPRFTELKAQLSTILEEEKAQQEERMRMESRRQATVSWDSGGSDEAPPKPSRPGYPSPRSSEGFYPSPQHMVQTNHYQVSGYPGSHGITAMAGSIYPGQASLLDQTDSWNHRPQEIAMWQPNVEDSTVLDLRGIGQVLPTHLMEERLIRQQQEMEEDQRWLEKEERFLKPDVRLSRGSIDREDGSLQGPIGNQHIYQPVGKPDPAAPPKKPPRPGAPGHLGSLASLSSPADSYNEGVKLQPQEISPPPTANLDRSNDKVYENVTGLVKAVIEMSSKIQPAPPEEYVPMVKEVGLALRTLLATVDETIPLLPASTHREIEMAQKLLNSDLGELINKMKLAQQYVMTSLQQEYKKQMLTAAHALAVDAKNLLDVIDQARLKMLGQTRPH
Sequence of Follistatin (Homo sapiens) (P19883 whole entry, looked up): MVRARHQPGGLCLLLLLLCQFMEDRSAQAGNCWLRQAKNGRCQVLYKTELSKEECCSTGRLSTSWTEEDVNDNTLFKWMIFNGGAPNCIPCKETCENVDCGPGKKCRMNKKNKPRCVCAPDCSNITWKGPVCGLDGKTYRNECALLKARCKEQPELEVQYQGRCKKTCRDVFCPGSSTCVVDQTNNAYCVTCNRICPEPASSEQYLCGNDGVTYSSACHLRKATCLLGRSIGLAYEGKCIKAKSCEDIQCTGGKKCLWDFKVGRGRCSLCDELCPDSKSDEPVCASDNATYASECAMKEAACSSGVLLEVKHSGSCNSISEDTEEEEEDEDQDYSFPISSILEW
Sequence of Albumin (Bos taurus) (P02769 whole entry, looked up): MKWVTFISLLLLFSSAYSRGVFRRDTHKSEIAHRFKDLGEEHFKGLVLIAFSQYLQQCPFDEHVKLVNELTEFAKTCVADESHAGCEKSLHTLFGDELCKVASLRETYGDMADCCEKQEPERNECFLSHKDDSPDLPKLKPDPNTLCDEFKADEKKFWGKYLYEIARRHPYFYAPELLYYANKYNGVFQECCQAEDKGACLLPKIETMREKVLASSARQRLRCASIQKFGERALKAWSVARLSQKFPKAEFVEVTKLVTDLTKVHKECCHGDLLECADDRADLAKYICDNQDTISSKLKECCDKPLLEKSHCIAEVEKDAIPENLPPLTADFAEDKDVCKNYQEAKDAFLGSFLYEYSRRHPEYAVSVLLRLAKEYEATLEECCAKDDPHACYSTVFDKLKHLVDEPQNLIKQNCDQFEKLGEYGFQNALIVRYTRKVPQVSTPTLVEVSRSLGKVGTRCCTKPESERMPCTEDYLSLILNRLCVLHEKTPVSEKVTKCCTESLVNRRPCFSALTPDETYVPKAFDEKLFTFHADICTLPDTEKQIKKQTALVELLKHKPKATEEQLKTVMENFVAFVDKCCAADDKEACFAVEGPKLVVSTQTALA

| Compound | composite z-score [1] | composite Z-score [2] | composite z-score [3] | composite z-score [4] | composite z-score [5] | composite z-score [6] | composite z-score [7] | composite z-score [8] | composite z-score [9] | composite z-score [10] | composite z-score [11] | composite z-score [12] | composite z-score [13] | composite z-score [14] | composite z-score [15] | composite z-score [16] | z-score [17] | composite z-score [18] | composite z-score [19] | z-score [20] |
| --- | --- | --- | --- | --- | --- | --- | --- | --- | --- | --- | --- | --- | --- | --- | --- | --- | --- | --- | --- | --- |
| COc1ccc(OC[C@H]2CN3[C@@H](CC[C@@H](C)[C@@H]3c3ccc(Br)cc3)C(=O)O2)cc1 | 0.197 | 0.281 (inactive) | -0.25 | -0.13 | -0.657 | -0.239 | 0.254 | 0.592 | 0.464 | 0.297 | 0.0994 | -0.023 | -0.305 | -0.0163 | 0.385 | 0.042 | -0.124 | 0.664 | -0.108 | -1.55 (inactive) |
| CC(CCC(=O)OC[C@H]1O[C@H](C#Cc2ccccc2)C=C[C@@H]1Oc1ccc(C)cc1)=NO[C@H](C)c1cn([C@@H]2COC[C@H]2O)nn1 | -0.115 | -0.166 (inactive) | -0.0697 | -0.125 | -0.129 | -0.235 | 0.0502 | -0.0882 | 0.308 | -0.785 | 0.254 | -0.0794 | 0.0652 | 0.666 | 0.273 | 0.162 | -0.262 | 0.317 | 0.299 | -2.18 (inactive) |
| CCC1=NOC(CCC2CC(OC(=O)NCc3cccc4c3OCO4)CC3(CCCC(COC(=O)NCCc4ccc(Cl)cc4)O3)O2)C1 (stereo not given) | 0.585 | -0.0197 (inactive) | -0.0647 | -0.0651 | 0.228 | 0.599 | -0.29 | 0.712 | -0.0546 | 0.0985 | 0.696 | 0.459 | -0.123 | 0.663 | 0.0801 | 1.24 | -0.415 | 0.497 | -0.191 | 0.74 (inactive) |
| O=C1CCCC=C1C(O)c1ccc([N+](=O)[O-])cc1 (stereo not given) | 0.265 | -0.163 (inactive) | 0.0494 | -0.148 | -0.187 | -0.251 | 0.0252 | -0.311 | 0.0616 | -0.343 | -0.162 | 0.154 | -0.126 | -0.101 | -0.102 | 0.511 | -0.115 | 0.0283 | -0.199 | -0.171 (inactive) |
| COc1ccc(COC(=O)NN=C2C[C@@H](O)[C@@H](O)[C@@H]3[C@@H]4C(=O)N(C[C@@H]5CCCO5)C(=O)[C@@H]4CC[C@@H]23)cc1 | 0.0566 | 0.58 (inactive) | -0.128 | -0.0832 | 0.234 | 0.727 | 0.824 | 0.78 | 0.508 | 0.327 | 0.365 | 0.275 | -0.2 | 0.953 | 0.0253 | 0.104 | 0.883 | 0.0359 | 0.627 | 0.181 (inactive) |
| CC(=O)OC[C@H]1O[C@H](CC=NO[C@@H](C)c2cn([C@H](CO)Cc3ccccc3)nn2)C=C[C@@H]1OC(C)=O | 0.447 | 0.0225 (inactive) | 0.0517 | -0.0798 | 0.342 | 1.34 | 0.0198 | 0.987 | 0.394 | 0.506 | -0.0515 | 0.656 | -0.0806 | 0.827 | 0.679 | 0.45 | -1.56 | 1.05 | 0.233 | 1.36 (inactive) |
| O=C1[C@H]2[C@H]3[C@H](O)[C@H](O)CC(=NO[C@@H]4O[C@H](CO)[C@@H](O)[C@H](O)[C@H]4O)[C@@H]3CC[C@H]2C(=O)N1C1CCCCC1 | -0.156 | 0.178 (inactive) | 0.0876 | -0.141 | -0.121 | 0.139 | -0.1 | 0.317 | 0.629 | 0.601 | -0.293 | 0.486 | -0.0408 | 0.384 | 0.284 | 0.415 | 0.76 | 0.578 | 0.0714 | -0.33 (inactive) |
| COc1ccc(COC(=O)NN=C2C[C@@H](O)[C@@H](O)[C@@H]3[C@@H]4C(=O)N(C[C@@H]5CCCO5)C(=O)[C@@H]4CC[C@H]23)cc1 | 0.533 | -0.713 (inactive) | 0.0562 | -0.0811 | -0.283 | 0.121 | -0.341 | -0.624 | 0.144 | -0.826 | -0.156 | -0.309 | 0.0444 | -0.269 | -1.13 | -0.902 | -0.252 | -1.1 | 0.128 | 0.917 (inactive) |
| COC(=O)CC=C[C@@H](C)[C@@H](C=NOC[C@@H](C)[C@H](OCc1ccccc1)C(C)C)OC | -0.469 | -0.235 (inactive) | -0.0647 | -0.124 | -0.12 | 0.266 | -0.61 | 0.447 | 0.386 | 0.102 | 1.86 | -0.0858 | 0.0285 | -0.211 | 0.088 | 0.323 | -1.01 | 0.419 | -0.307 | -0.698 (inactive) |
| CC(C)CN1CCc2nc(-c3ccccc3)c3c(c2C1)CO[C@@H](C)C3 | 0.729 | -0.548 (inactive) | 0.0636 | 0.0341 | 0.465 | 0.798 | 0.0322 | 1.29 | 0.53 | 1.11 | 0.454 | 1.16 | 0.741 | 0.756 | 0.785 | 0.525 | 0.0232 | 0.923 | 0.963 | -0.628 (inactive) |
| CON=C[C@@H](OC)[C@H](C)C=CCC(=O)OC | -0.518 | 0.0575 (inactive) | -0.0014 | -0.201 | -0.312 | 0.157 | -0.195 | -0.258 | 0.231 | -0.105 | 1.66 | 0.158 | -0.069 | -1.5 | 0.0902 | 0.0231 | -0.223 | 0.0713 | -0.115 | -0.982 (inactive) |
